Compound activity deposited in PubChem by National Center for Advancing Translational Sciences (NCATS).
Giardia killer = kills Giardia lamblia | Giardia lamblia trophozoite viability | activity change, % at 7.66 µM, hits read low | hit rate 0.15% among 340,000 | AID 540267; in the data active = activity change below about -80%; inconclusive = between about -30% and that limit;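 note: parasites exposed to compound for two days anaerobically before the ATP read; % is set by controls: 0 for no effect and ±100 for the full control effect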
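Anaerobic 48 hrs incubation at 37 deg C of 100 trophozoites/well with test compounds; ATPLite 1-Step luminescence, 15-30 min RT, reports cellular ATP as viability.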
VP16 counter = counter-screen for ROR gamma inhibitors: Gal4-VP16 reporter; Drosophila S2 Gal4-VP16 UAS-luciferase, luminescence, 20 h; Potency, µM (highest dose often 53.6 µM), for inactives: at the top dose activity, negative = inhibition, actives largely listed as inhibitors; hit rate 3.5% among 310,000; AID 2546;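 note: Gal4-VP16 expression switched on by copper sulfate through the metallothionein promoter; potency is the fitted concentration of half-maximal effect; % is set by controls: 0 for no effect and ±100 for the full control effect; nearly all actives have a fitted effect of over 50% in size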
SW480 rereplic = induces DNA re-replication in SW480 colon adenocarcinoma cells; Potency, µM (titrated, usually from 46.1 µM), without a hit: at the highest dose re-replication activation, most hits filed as activators; SW480 DNA re-replication, Hoechst DNA content imaging, 48 h; hit rate 1.8% among 340,000; note: potency is the fitted concentration of half-maximal effect; % of control where 0% means no effect; nearly all actives have a fitted effect of over 55% in size
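Treated cells incubate 48 hr (37 C, 5% CO2), are stained 40 min with Hoechst, and nuclear fluorescence is enumerated; a rise in nuclei with high DNA signal marks re-replication.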
RORgamma inh = blocks mouse ROR gamma transcriptional activity. P51450. Drosophila S2 Gal4-RORgamma UAS-luciferase reporter, 20 h. Potency, µM (titrated, usually from 53.6 µM), for the others: at the highest dose activity change, negative = inhibition, most hits filed as inhibitors. hit rate 5.4% among 310,000; note: potency is the fitted concentration of half-maximal effect; % is set by controls: 0 for no effect and ±100 for the full control effect; nearly all actives have a fitted effect of over 60% in size
Target sequence (P51450 whole entry, looked up, the tested form may be a part): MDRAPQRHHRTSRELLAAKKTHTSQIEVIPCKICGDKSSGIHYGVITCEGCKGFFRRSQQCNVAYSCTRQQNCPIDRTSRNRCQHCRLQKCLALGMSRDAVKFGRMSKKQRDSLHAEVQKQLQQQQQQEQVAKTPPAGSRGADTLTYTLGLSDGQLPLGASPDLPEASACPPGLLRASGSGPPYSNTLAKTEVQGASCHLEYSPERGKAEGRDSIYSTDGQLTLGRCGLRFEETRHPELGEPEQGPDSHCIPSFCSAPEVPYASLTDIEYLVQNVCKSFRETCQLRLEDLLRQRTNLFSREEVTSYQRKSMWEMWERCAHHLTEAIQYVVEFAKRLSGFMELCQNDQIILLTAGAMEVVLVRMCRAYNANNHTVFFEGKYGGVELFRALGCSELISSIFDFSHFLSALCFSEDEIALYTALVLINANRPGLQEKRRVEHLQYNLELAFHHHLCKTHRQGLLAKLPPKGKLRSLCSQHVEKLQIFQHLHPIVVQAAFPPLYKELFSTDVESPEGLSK
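Stable Schneider cell line, Gal4 DNA-binding domain fused to ROR gamma, UAS-luciferase. Cmpd 1 hr RT → CuSO4 700 uM final → 20 hr RT → luciferase reagent 10 min → luminescence.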
Chronic BCR inh = inhibitors of chronic active B-cell receptor signaling | Potency, µM (highest dose often 46.1 µM), without a hit: top-dose activity change, negative = inhibition, hits mostly inhibitors | hit rate 0.05% among 340,000 | ABC-DLBCL IkBa-CBG/CBR reporter, luminescence ratio, 4 h; active = well fitted inhibition curve with a large enough effect in the signal ratio, with a control signal flat, not every such curve was filed as active; inconclusive = small, poorly fitted or top-dose-only effect, or effect the other way, or a change in a side signal; the % refers to the signal ratio;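 note: potency is the fitted concentration of half-maximal effect; plate controls were basal doxycycline-induced cells for no effect and cells given 10 µM MG132 for full effect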
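TMD8 human ABC-DLBCL cells with doxycycline-inducible IκBα–green luciferase fusion and unfused red luciferase, in 0.5% FBS medium; compounds up to 46 uM, 4 h at 37C. Green/red luminescence ratio, filter-overlap corrected, fitted to concentration-response curves.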
MCF10A rereplic = induces DNA re-replication in MCF 10a normal breast cells. MCF 10A DNA re-replication, Hoechst nuclear intensity, 48 h. Potency, µM (series often up to 46.1 µM), for the others: at the highest dose activity, positive = re-replication, usual class: activators. hit rate 2.9% among 350,000; note: potency is the fitted concentration of half-maximal effect; % of control where 0% means no effect; nearly all actives have a fitted effect of over 50% in size
* hit, by the source's call; ? = inconclusive; · = no result shown; [ ] = remark or other dose. Rows were chosen to be rich in hits. Some 8.3% of all compounds tested hit in one or more screens of this group. Unless noted, calls come from the whole dose curve; as a rule, active = well fitted curve in the direction sought with a large enough effect; inconclusive = small, poorly fitted or top-dose-only effect, or another doubt; inactive = no such curve, though single readings can be large; an effect the other way counts as inactive or inconclusive.

SMILES	Giardia killer	VP16 counter	SW480 rereplic	RORgamma inh	Chronic BCR inh	MCF10A rereplic
COCCCNC(=S)N/N=C/c1ccc2c(c1)OCO2	22.5	?	14.0%	5.62µM*	?	2.3%
O=C(c1c[nH]c2ccccc12)C(O)C(c1ccccc1)N1CCOCC1 (centres undefined)	-10.5	7.0%	1.8%	8.4%	0.0%	2.0%
CCOCCC(=O)Nc1nnc(CCc2ccccc2)s1	6.7	16.2%	1.3%	-10.4%	-0.5%	0.1%
CCn1c(O)c(/C=N/N=C/c2ccccc2)c2ccc(C3=NNC(=O)CC3)cc21	-2.3	-5.3%	19.6%	21.9%	-14.0%	16.4µM*
CCOC(=O)CCc1ccc(NC(=O)/C=C/c2ccc([N+](=O)[O-])o2)cc1	-22.5	·	7.31µM*	·	·	9.2µM*
COc1ccc(NC(=O)c2ccccc2)c([N+](=O)[O-])c1	0.5	28.3%	?	?	-18.0%	?
Cc1onc(-c2c(F)cccc2Cl)c1C(=O)OCC(=O)c1c[nH]c2ccccc12	34.5	?	-6.5%	?	?	-5.5%
O=[N+]([O-])c1nn(-c2ccc3c(c2)OCCO3)n(O)c1=NCCC1=CCCCC1	-92.5*	?	0.0%	-20.6%	?	?
CC(C)c1nn2c(N)c(/C=C3\C=Nc4ccccc43)c(=O)nc2s1	-2.2	6.0%	-2.9%	-8.1%	?	?
Cc1cccc(NC(=O)CC2C(=O)NCCN2C(=O)Nc2ccc(Cl)cc2)c1 (centres undefined)	19.8	-9.2%	?	24.1%	5.5%	-14.2%
S=C(NCc1ccncc1)Nc1cccc(Cl)c1	10.6	0.0%	-4.7%	15.0%	7.0%	-0.8%
CCOC(=O)N1CCC(c2cc(=O)n3[nH]c(C)c(-c4ccc(F)cc4)c3n2)CC1	-1.2	12.6µM*	?	10µM*	0.2%	-3.5%
COCCCNc1nnc(Cc2ccc(Cl)cc2)c(=O)[nH]1	7.6	-4.1%	?	-8.3%	-7.8%	0.517µM*
CSc1ccccc1Nc1ncnc(N)n1	-11.0	-7.9%	-6.2%	5.7%	?	-3.1%
Cc1ccc(NC(=O)[C@H](NC(=O)[C@@H]2Cc3ccccc3CN2)c2ccccc2)cc1	7.7	-11.7%	-33.3%	15.3%	?	0.3%
O=C(/C=C/c1cccc(Cl)c1)c1ccc([N+](=O)[O-])o1	-1.5	·	1.46µM*	·	?	2.31µM*
C=CCn1cc(C(=O)OC)c(=O)c2cc(S(=O)(=O)N3CCC(C)CC3)ccc21	1.4	-4.3%	-7.5%	11.2µM*	?	-2.0%
NC(=O)C1CCN(CC(=O)Nc2cc(S(=O)(=O)N3CCOCC3)ccc2N2CCCC2)CC1	-4.0	·	-11.1%	·	0.4%	14.2%
Cc1ccc(C(=O)N2CCCCC2)cc1NC1=C(Cl)C(=O)N(Cc2ccccc2)C1=O	1.8	·	?	·	?	8.2µM*
Cc1cc(OCC(=O)NNC(=S)NC(=O)c2cccs2)ccc1Cl	-8.7	?	-13.3%	7.94µM*	?	-26.8%
O=C(CCN1C(=O)/C(=C/c2ccccc2)SC1=S)NNC(=O)c1ccncc1	-3.1	-7.5%	-5.3%	-6.4%	?	13.4%
Cc1ccc(CC(=O)Nc2ccccc2-c2ccccc2)cc1C	-8.3	0.9%	3.1%	-0.4%	?	9.2µM*
CCCCCN1N=C(C)CC1=O	7.0	18.4%	0.8%	-15.7%	-0.8%	-0.2%
O=S(=O)(c1ccc(F)cc1)N1CCN(c2nc(-c3ccccc3)nc3ccccc23)CC1	2.1	·	·	·	·	·
CC1=C(C(=O)Nc2ccccc2C(=O)NC2CCCCC2)SCCO1	3.6	2.0%	?	13.4%	0.0%	15.4%
CN(Cc1cc(Br)cc(Br)c1N)C1CCCCC1	·	-2.5%	?	?	·	26.6µM*
COc1cc(C(=O)N2CCc3ccccc32)cc(OC)c1OC	-10.4	-1.1%	23.0%	31.5%	-6.9%	19.6%
O=C(N/N=C/c1cc([N+](=O)[O-])ccc1O)c1ccc2c(c1)OCCO2	-28.0	1.41µM*	?	0.631µM*	0.4%	8.2%
CCOC(=O)c1ccccc1NC(=O)C1CSC2(C)CCC(=O)N12 (centres undefined)	10.8	-1.6%	-2.7%	28.7%	7.0%	10.7%
